Test results: PubChem BioAssay (NCI)
Several values for one entry are separate records, joined by “and”; a condition that tells them apart may be missing. Equal entries are not always repeated. The panel holds about 83,000 compounds, 20% with a hit somewhere; the sample as a whole holds those more often.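 48-hour exposure, single concentration, 96-well plates; percent growth endpoint where 0 means no net growth. Active: below 10.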 Activity calls are given as the source filed them.

The molecules below were run on HCT-15 colon (assay: NCI-60 one-dose screen, 48 h (100 = growth as untreated, 0 = no growth, -100 = all killed)). Conditions: 10 µM unless noted.

| Compound | growth |
| --- | --- |
| Cc1ccc(C(=O)Nc2ccc(CN3CCN(C)CC3)c(C(F)(F)F)c2)cc1C#Cc1cnc(N)cc1C#N | -69.8% (active) |
| COc1cc(/C=C(/c2ccccc2)[N+](=O)[O-])c(OC)c2c1OCO2 | -30% (active) |
| C[C@@H]1CC[C@@H]2[C@@H]1[C@H](OC(=O)/C=C/c1ccccc1)[C@]1(c3ccccc3)C[C@@H](NC(=O)CO)[C@@]2(C)O1 | 91.7% (inactive) |
| Nc1ccc(-c2nc3ccc4[nH]ncc4c3c3c2CCCC3)cc1F | 15.5% (inactive) |
| C=C1CCC2C3(C)COC(c4ccc(NC(C)=O)cc4)OC3CCC2(C)C1C/C=C1/C(=O)OCC1O (stereo not given) | 63.3% (inactive) |
| Cc1c(C(C)(C)O)cn2ncnc(Oc3ccc(NC(=O)Nc4ccc(Cl)c(C(F)(F)F)c4)cc3)c12 | 36.8% (inactive) |
| Cc1ccccc1SSc1ccccc1C | 17.9% (inactive) |
| O=C(CC1(O)C(=O)Nc2ccc(Br)cc21)c1ccc(Cl)cc1 (stereo not given) | 109% (inactive) |
| O/N=C(/c1ccccc1)c1ccc2c3c(cccc13)CC2 | 84.7% (inactive) and 77.3% (inactive) |
| Cc1ccc(/C=C2\COc3ccc(O)c(O)c3C2=O)cc1 | -16.5% (active) |
| CC1(Cc2ccccc2)CC2=C(C(=O)O1)C(c1ccccc1)NC(=O)N2 (stereo not given) | 106% (inactive) |
| [Cu+].[NH-][C@H]1C[N-]C(=O)[C@H]([C@H]2CCN=C(N)N2)[N-]C(=O)/C(=C\NC(N)=O)[N-]C(=O)[C@H](CNC(=O)C[C@@H](N)CCCN)[N-]C(=O)[C@H](CO)[N-]C1=O | 100% (inactive) |
| S=c1nc(CS)[nH]c2ccccc12 | 93.2% (inactive) |
| Cc1oc2c(Cc3ccc(NC(=O)c4ccc(Cl)cc4)cc3)ncnc2c1C(=O)NO | 103% (inactive) |
| COc1ccc2c(c1)CCNC21C(=O)Nc2c(Br)cc(Br)cc21 (stereo not given) | 104% (inactive) |
| COC(=O)c1nc(-c2ccccc2)oc1S(=O)(=O)N(C)CCO | 42.5% (inactive) |
| [2H]C([2H])([2H])Oc1cccc(/C=C/C(=O)/C=C(/C=C/c2cccc(OC([2H])([2H])[2H])c2OC([2H])([2H])[2H])OB(F)F)c1OC([2H])([2H])[2H] | 58.3% (inactive) |
| N#Cc1ccccc1OCC(=O)Nc1nc2c(s1)COc1ccccc1-2 | 103% (inactive) |

| Compound | growth |
| --- | --- |
| COc1cc(/C=C2/C=C(c3ccc(C(C)(C)C)cc3)N(CCc3ccc(S(N)(=O)=O)cc3)C2=O)cc(OC)c1OC | 30.3% (inactive) |
| Nc1n[nH]c2cccc(C#Cc3cccc(NC(=O)c4ccc(N5CCOCC5)c(C(F)(F)F)c4)c3)c12 | 8.44% (active) |
| Cc1nn(-c2nc(-c3cc4ccccc4oc3=O)cs2)c(C)c1N=Nc1ccccc1 | 106% (inactive) |
| Cc1nnc(NS(=O)(=O)c2ccc(N=Nc3ccc(N)nc3N)cc2)s1 | 99.7% (inactive) and 107% (inactive) |
| COc1ccc(-c2csc(NC(=O)CN3CCN(CCO)CC3)n2)cc1NS(=O)(=O)c1cccc2c(N(C)C)cccc12 | 39.6% (inactive) |
| C=C(c1ccc(C(=O)O)cc1)c1cc2c(cc1C)C(C)(C)CCC2(C)C | 74.7% (inactive) and 65.1% (inactive) |
| O=[N+]([O-])c1cc(C(F)(F)F)ccc1Sc1ccc(C(F)(F)F)cc1[N+](=O)[O-] | 71.2% (inactive) |
| COc1ccc2c(O)c(/C=C3\N=Nc4nc(C)ccc43)oc2c1CC1CCNCC1 | 93.3% (inactive) |
| Cc1ccc(Nc2nc(-c3cc(O)c(C)c(C)c3O)cs2)cc1 | 76.7% (inactive) |
| COc1cc(N=Nc2ccc(O)c3ncccc23)c2ncccc2c1 | 27.5% (inactive) |
| CCCCCCCC/C=C\CCCCCCCCOc1ccccc1CC(=O)NCC[N+]1(C)CCOCC1 | 92.5% (inactive) |
| Nc1ccc(S(=O)(=O)c2ccc(N)cc2)cc1 | 114% (inactive) and 106% (inactive) |
| C[C@]12CCc3c(ccc4cc(O)ccc34)[C@@H]1C[C@H](O)[C@@H]2O | 108% (inactive) |
| COc1ccc(C(c2cc(OC)c(OC)c(OC)c2)n2ccnc2)cc1O (stereo not given) | 7.7% (active) |
| CN(C)CCCn1c2c(c3ccc(N4CCNCC4)cc3c1=O)C(=O)c1ccccc1-2 | -36.5% (active) |
| Clc1ccc(Nc2nc(Nc3ccc(Cl)cc3)nc(Nc3ccc(-c4cc(-c5cccc(Cl)c5)on4)cc3)n2)cc1 | 89.8% (inactive) |
| N#Cc1ccccc1-c1ccc(Cn2c(-c3cscn3)nc3c(Cl)cccc32)cc1 | 77.9% (inactive) |
